Measurements taken from the supplement of paper PMC4466140.

B1: unnamed (peptide)
chain: SSSSSPPPLPTRRDH

Each binder was assayed against ScBbc1 (assay: SPOT peptide array binding signal intensity (averaged, normalized) (arbitrary units (background-subtracted, floor 0; scale differs between SH3 domains)); higher = stronger binding of the SH3 domain to the peptide).
Summary of the method: (§1)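 Binding signal refers to normalized, background-subtracted spot intensity averaged over replicates, expressed in arbitrary units that differ between domains. GST-fused SH3 domains from four yeast species were incubated at 10 μg/ml overnight at 4°C on cellulose membranes of synthetic 15-mer peptides with cysteines replaced by serines. Bound protein was detected with anti-GST antibody, an HRP anti-mouse secondary and luminol, and quantified with Genespotter.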

Binder	SPOT peptide array binding signal intensity
B1	4

These binders were tested against ScBem1-D1 in the same assay as above.
Summary of the method: as §1

Binder	SPOT peptide array binding signal intensity
B1	≤ 0

These binders were tested against ScBzz1-D1 in the same assay as above.
Summary of the method: as §1

Binder	SPOT peptide array binding signal intensity
B1	≤ 0

The binders below were run against ScBzz1-D2 in the same assay as above.
Summary of the method: as §1

Binder	SPOT peptide array binding signal intensity
B1	12

These binders were tested against ScCyk3 in the same assay as above.
Summary of the method: as §1

Binder	SPOT peptide array binding signal intensity
B1	1

The binders below were run against ScFus1 in the same assay as above.
Summary of the method: as §1

Binder	SPOT peptide array binding signal intensity
B1	20

The binders below were run against ScHof1 in the same assay as above.
Summary of the method: as §1

Binder	SPOT peptide array binding signal intensity
B1	9.75

These binders were tested against ScHse1 in the same assay as above.
Summary of the method: as §1

Binder	SPOT peptide array binding signal intensity
B1	15

These binders were tested against ScLsb1 in the same assay as above.
Summary of the method: as §1

Binder	SPOT peptide array binding signal intensity
B1	1340

The binders below were run against ScLsb2 in the same assay as above.
Summary of the method: as §1

Binder	SPOT peptide array binding signal intensity
B1	349

Each binder was assayed against ScLsb3 in the same assay as above.
Summary of the method: as §1

Binder	SPOT peptide array binding signal intensity
B1	5910

The binders below were run against ScLsb4 in the same assay as above.
Summary of the method: as §1

Binder	SPOT peptide array binding signal intensity
B1	7200

The binders below were run against ScMyo3 in the same assay as above.
Summary of the method: as §1

Binder	SPOT peptide array binding signal intensity
B1	460

Each binder was assayed against ScMyo5 in the same assay as above.
Summary of the method: as §1

Binder	SPOT peptide array binding signal intensity
B1	166

The binders below were run against ScNbp2 in the same assay as above.
Summary of the method: as §1

Binder	SPOT peptide array binding signal intensity
B1	≤ 0

What follows are binders tested against ScPex13 in the same assay as above.
Summary of the method: as §1

Binder	SPOT peptide array binding signal intensity
B1	1560

These binders were tested against ScRvs167 in the same assay as above.
Summary of the method: as §1

Binder	SPOT peptide array binding signal intensity
B1	2180

What follows are binders tested against ScSho1 in the same assay as above.
Summary of the method: as §1

Binder	SPOT peptide array binding signal intensity
B1	26.5

What follows are binders tested against ScSla1-D1-D2 in the same assay as above.
Summary of the method: as §1

Binder	SPOT peptide array binding signal intensity
B1	51

The binders below were run against ScSla1-D3 in the same assay as above.
Summary of the method: as §1

Binder	SPOT peptide array binding signal intensity
B1	10

What follows are binders tested against SpAbp1-D1 in the same assay as above.
Summary of the method: as §1

Binder	SPOT peptide array binding signal intensity
B1	22.5

These binders were tested against SpBbc1 in the same assay as above.
Summary of the method: as §1

Binder	SPOT peptide array binding signal intensity
B1	13

The binders below were run against SpBzz1-D1 in the same assay as above.
Summary of the method: as §1

Binder	SPOT peptide array binding signal intensity
B1	406

The binders below were run against SpBzz1-D2 in the same assay as above.
Summary of the method: as §1

Binder	SPOT peptide array binding signal intensity
B1	9.75

The binders below were run against SpCyk3 in the same assay as above.
Summary of the method: as §1

Binder	SPOT peptide array binding signal intensity
B1	2

The binders below were run against SpHof1 in the same assay as above.
Summary of the method: as §1

Binder	SPOT peptide array binding signal intensity
B1	8.75

The binders below were run against SpHof1-2 in the same assay as above.
Summary of the method: as §1

Binder	SPOT peptide array binding signal intensity
B1	54.5

The binders below were run against SpHof1-3 in the same assay as above.
Summary of the method: as §1

Binder	SPOT peptide array binding signal intensity
B1	8.75

What follows are binders tested against SpHse1 in the same assay as above.
Summary of the method: as §1

Binder	SPOT peptide array binding signal intensity
B1	35

The binders below were run against SpLsb1 in the same assay as above.
Summary of the method: as §1

Binder	SPOT peptide array binding signal intensity
B1	1530

The binders below were run against SpLsb4 in the same assay as above.
Summary of the method: as §1

Binder	SPOT peptide array binding signal intensity
B1	6770

Each binder was assayed against SpMyo1 in the same assay as above.
Summary of the method: as §1

Binder	SPOT peptide array binding signal intensity
B1	308

These binders were tested against SpNbp2 in the same assay as above.
Summary of the method: as §1

Binder	SPOT peptide array binding signal intensity
B1	6

These binders were tested against SpPex13 in the same assay as above.
Summary of the method: as §1

Binder	SPOT peptide array binding signal intensity
B1	6.5

Each binder was assayed against SpRvs167 in the same assay as above.
Summary of the method: as §1

Binder	SPOT peptide array binding signal intensity
B1	2880

These binders were tested against SpSla1-D1-D2 in the same assay as above.
Summary of the method: as §1

Binder	SPOT peptide array binding signal intensity
B1	11

What follows are binders tested against SpSla1-D3 in the same assay as above.
Summary of the method: as §1

Binder	SPOT peptide array binding signal intensity
B1	9.5
